Data on 40 molecules can be found in PubChem BioAssay AID720565 (National Center for Advancing Translational Sciences (NCATS), 2013).

Each structure is given as a SMILES string. Several values for one entry are separate records, joined by “and”; a condition that tells them apart may be missing. Equal values may be shown once. Inconclusive results are not listed. Values without a mark were called inactive. Activity calls are given as the source filed them. Calls come from the whole dose curve; as a rule, active = well fitted activation curve with a large enough effect; inconclusive = small, poorly fitted or top-dose-only effect; inactive = no such curve, though single readings can be large or run the other way.
Potency is the fitted concentration of half-maximal effect.

The assay in a line: qHTS for small molecules that induce genotoxicity in ELG1 expressing cells: Confirmatory Assay for Cherry-picked Compounds. For activation: % of control where 0% means no effect. Note: nearly all actives have a fitted effect of over 35% in size. The conditions noted are these: ELG1-luciferase reporter cells, luminescence, 16 h; series mostly up to 46.1 µM; activation: at the top concentration. An excerpt: Cancer cells divide rapidly compared to normal cells in the body. During cell division, cancer cells need to duplicate their genome by DNA replication. The failure of genome duplication leads to cancer cells' death. Therefore, inhibitors of DNA replication could specifically kill cancer cells. Based on this concept, many chemotherapeutic agents were developed and have been used to treat cancer patients. However, there are a limited number of agents available in the clinical setting, and some of those that do exist have low efficacy and severe side effects. Therefore, if we can find the compounds that effectively block DNA replication either by directly damaging DNA or by inhibiting other cellular mechanisms, the options for cancer treatment will be broadened. We developed a quantitative high-throughput ELG1-luciferase reporter gene assay. Since the level of human ELG1 protein is enhanced in response to genetic stresses, increases in luciferase activity can be used to identify compounds that cause genetic stress. The data herein is the result of the confirmation assay against the cherry picked compounds selected from the primary qHTS (AID 504466). Activation is the desired outcome for this assay. NIH Chemical Genomics Center [NCGC] NIH Molecular Libraries Probe Centers Network [MLPCN] MLPCN Grant: MH092164 Assay Provider: Kyungjae Myung, National Human Genome Research Institute, NIH
For genotoxicity screening, 2,000 cells/ well (5 uL volume) were dispensed into white, solid-bottom 1536-well plates using a solenoid-based dispenser. Following transfer of 23 nL compound or DMSO vehicle by a pin tool, the plates were incubated 16 hr at 37 C, 5% CO2. Five microliter of ONE-Glo reagent (Promega) was then added to each plate. The assay plates were incubated for 30 min at room temperature followed by quantification of the luciferase activity using the PerkinElmer ViewLux CCD-based plate reader.
Turning to `COC(=O)Nc1nc2ccc(C(=O)c3cccs3)cc2[nH]1`, the Potency was 2.23 µM (active).
As to `Cc1c(C(=O)Nc2nccs2)oc2ccc(Br)cc12`, the Potency is 11.2 µM (active).
As to `O=C(NOCc1ccccc1)c1ccccc1`, the Potency was 8.88 µM (active).
The same measure, in the same setting: the result for `COc1ccc(/C=C/c2ccc3ccccc3n2)c(OC)c1` reads 0.25 µM (active); that for `COc1cc(/C=C(\C#N)C(=O)Nc2cccc(C(=O)O)c2)ccc1OCc1ccc(Cl)cc1`, 8.89 µM (active).
On to `Cc1cc(C(=O)COC(=O)C23CC4CC(CC(O)(C4)C2)C3)c(C)n1C`, for which the Potency was 14.1 µM (active).
On to `CC(C)C(=O)SCCCCCCC(=O)Nc1nc(-c2ccccc2)cs1`, for which the Potency was 12.5 µM (active).
In the case of `COc1ccc(-c2cc3cc(F)ccc3cn2)cc1`, the Potency is 2.23 µM (active).
`N#Cc1cc2cc3c(cc2nc1SCC(=O)N1CCOCC1)OCO3`: the Potency is 4.45 µM (active).
Consider `O=C1CCc2cc(NS(=O)(=O)c3ccccc3)cc3c2N1CCC3`, for which the “activation” value is 12.5%.
As for `COc1ccc(/C=C/c2cnc3ccccc3n2)cc1OC`, the Potency is 0.112 µM (active).
Turning to `COc1cccc(CNC(=O)C2CCCN(c3nn4c(=O)cc(C)nc4s3)C2)c1` (stereo not given), the “activation” value was -15.2%.
For the molecule `Cc1cc(C(=O)COC(=O)c2ccc(F)cc2)c(C)n1C`, the Potency was 2.23 µM (active).
With `N#Cc1ccsc1NC(=O)CSc1nncs1`, the Potency was 12.5 µM (active).
On the same count and under the same terms, the result for `Cc1ccnc(NC(=S)N2CCN(c3ccc(N)cc3)CC2)c1` reads 14.1 µM (active); that for `O=C(CCN1C(=O)NC2(CCCC2)C1=O)Nc1ccc(-c2nc3ccccc3s2)cc1`, 0.706 µM (active); that for `O=S(=O)(c1c(F)cccc1F)N1CCN(S(=O)(=O)c2c(F)cccc2F)CC1`, 15.8 µM (active).
The same measure, in the same setting: the figure for `O=c1nc2sc3ccccc3n2c(=O)n1-c1cccc(Cl)c1` is 5 µM (active); for `CN(C)c1ccc(C(=O)OCC(=O)c2ccc[nH]2)cc1` it is 14.1 µM (active).
Still for that read-out and setting: the result for `CN(C)N=Nc1ccc(/C=C2\C=Cc3ccccc32)cc1` reads 3.97 µM (active).
`O=C1CCc2cc(NS(=O)(=O)c3ccccc3)cc3c2N1CC3`: the “activation” value is 25%.
The same measure, in the same setting: the figure for `O=C(CSc1nc2ccccc2o1)Nc1ccccc1N1CCCCCC1` is -14.9%.
Take `Cn1cccc1C(=O)Nc1ccc(N2CCOCC2)cc1`: the Potency is 7.05 µM (active).
Still for that read-out and setting: the result for `CC(/C=C/C(=O)NO)=C\[C@@H](C)C(=O)c1ccc(N(C)C)cc1` reads 0.629 µM (active); that for `CSc1ccc(C(=O)c2[nH]c(=O)[nH]c2C)cc1`, 31.5 µM (active).
On the same count and under the same terms, the result for `O=c1[nH]c(-c2ccc(-c3cccc(Cl)c3)o2)nc2ccccc12` reads 1.12 µM (active) and 1.41 µM (active); that for `COc1ccc(-c2nc(-c3cccnc3)no2)cc1`, 3.97 µM (active).
In the case of `Cc1cc(C(=O)COC(=O)C2=COCCO2)c(C)n1-c1ccccc1`, the Potency was 0.25 µM (active).
Same read-out and setting: the result for `CN(C)c1cccc(-c2nnc(N3CCC(C(N)=O)CC3)s2)c1` reads 4.99 µM (active); that for `Nc1ccccc1NC(=O)c1ccc(CNC(=O)OCc2cccnc2)cc1`, 2.81 µM (active); that for `CCc1ccc(OCC(=O)Nc2ccc(-c3nc4ccccc4o3)c(O)c2)cc1`, 14.1 µM (active).
Same read-out and setting: the figure for `CC(=O)N(C)c1ccc(/C=C2\C=Cc3ccccc32)cc1` is 0.561 µM (active); for `COc1cccc(/C=C/C(=O)OCC(=O)c2ccccc2)c1OC` it is 3.53 µM (active).
On the same count and under the same terms, the figure for `O=C(CSc1nnc(-c2ccc(O)cc2)o1)Nc1ccccc1Br` is 14.1 µM (active).
As for `O=C(Cc1ccc(OCCCc2ccccc2)cc1)NO`, the Potency was 15.8 µM (active).
For `CCn1c(=O)n(CC)c2cc(S(=O)(=O)N3CCC(c4ccccc4)CC3)ccc21`, the “activation” value is -24.6%.
Consider `CN(C)c1ccc(/C=C/c2ccc3ccccc3[n+]2[O-])cc1`, for which the Potency is 0.0792 µM (active).
The same measure, in the same setting: the figure for `CS(=O)c1ccc(/C=C2\C=Cc3ccccc32)cc1` (stereo not given) is 1.26 µM (active).
Regarding `CC1CCCCC1NC(=O)CN1C(=O)NC(C)(c2ccc(OC(F)F)cc2)C1=O` (stereo not given), the “activation” value was -13.2%.
`CCCCCn1ncc2c3sc(C)cc3n(C)c2c1=O`: the Potency was 12.5 µM (active).
